The list is not random: actives were taken first. Their share in the collection is about 12%.
Sm TGR block: S. mansoni TGR enzyme inhibition; Q962Y6; purified TGR, DTNB reduction, TNB absorbance 405 nm; Potency, µM (series often up to 114 µM), without a hit: at the top dose activity change, negative = inhibition, hits mostly inhibitors; 360,000 tested, 3% active; AID 485364; note: % is set by controls: 0 for no effect and ±100 for the full control effect; nearly all actives have a fitted effect of over 60% in size
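TGR 20 nM + NADPH 100 uM (dispensed conc.), cpd preinc 15 min RT; start with NADPH (500 uM addition) then DTNB (15 mM addition). Kinetic TNB absorbance, 405 nm filter. Four-parameter Hill fit across titration.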
SARS PLP yeast: inhibitors of SARS-CoV papain-like protease in yeast; Potency, µM (doses to about 32.9 µM), for the others: at the top dose activity, positive = growth rescue, most hits filed as activators; 330,000 tested, 0.19% active; S. cerevisiae expressing SARS-CoV PLpro, growth rescue; calls by dose curve; note: 0% is about no effect; nearly all actives have a fitted effect of over 55% in size
Pf growth 96h: inhibits malaria parasite growth, 96 h; 320,000 tested, 6.9% active; AID 504834; Potency, µM (titrated, usually from 28.7 µM), for the others: at the highest dose activity change, negative = inhibition, hits mostly inhibitors; P. falciparum luciferase reporter growth, 96 h; note: % is set by controls: 0 for no effect and ±100 for the full control effect
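Infected RBCs, 2% Hct / 0.05% parasitemia final; luciferase-reporter P. falciparum; cpd 96 h, 37 C, 5% CO2; luciferase detection reagent; luminescence.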
Pf growth 48h: P. falciparum growth inhibition at 48 hours (one generation); P. falciparum luciferase growth in erythrocytes, 48 h; Potency, µM (series often up to 28.7 µM), inactives show at the highest dose activity change, negative = inhibition, hits mostly inhibitors; 310,000 tested, 5.9% active; note: % is set by controls: 0 for no effect and ±100 for the full control effect
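First compound was added to culture medium, then infected red cells at 0.1% parasitemia and 2% hematocrit (final). After incubation at 37 C under 5% CO2, luciferase detection reagent was dispensed and light output recorded.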
* = called active by the depositor; u = inconclusive; x = not tested or not shown; [ ] = another dose, or the depositor's remark. Unless noted, calls come from the whole dose curve; as a rule, active = well fitted curve in the direction sought with a large enough effect; inconclusive = small, poorly fitted or top-dose-only effect, or another doubt; inactive = no such curve, though single readings can be large; an effect the other way counts as inactive or inconclusive. Potency is the fitted concentration of half-maximal effect.

SMILES	Sm TGR block	SARS PLP yeast	Pf growth 96h	Pf growth 48h
Cn1c(=O)c2c(nc(NCc3ccccc3)n2C)n(C)c1=O	-10%	-16%	x	-7%
COc1ccc(-c2csc3ncnc(N4CCN(S(=O)(=O)c5cccc(Br)c5)CC4)c23)cc1	2%	4%	u	u
CN(CC(=O)Nc1ccc(S(=O)(=O)N2CCOCC2)cc1)Cc1ccc(F)cc1	-3%	1%	13µM*	u
CCCCOc1ccccc1C(=O)Nc1nonc1-c1ccccc1	-4%	x	x	x
O=C(NCCSCc1c(F)cccc1Cl)c1ccco1	7%	-20%	-20%[5.75 µM]	u
CC(C)(C)c1ccc(C(=O)C2CCCN(C(=O)C3CCOCC3)C2)cc1 (stereo not drawn)	3%	0%	-12%	5.9µM*
Cc1ccccc1OCC(=O)Nc1ccc2nc(SCC(=O)N3CCCC3)sc2c1	0%	x	x	x
CC(C)CCN1C(=O)c2ccc(C(=O)NCC3CCCO3)cc2C1=O (stereo not drawn)	-3%	0%	4.1µM*	2%
Cc1ccc(CNC(=O)C2CCN(S(=O)(=O)c3ccc4c(c3)oc(=O)n4C)CC2)cc1	6%	x	x	x
O=C1CCCc2[nH]c(=O)c(-c3nc(-c4cccc([N+](=O)[O-])c4)cs3)cc21	9%	x	x	x
CCN(CC)S(=O)(=O)c1ccc(N2CCCC2)c(NC(=O)C2=NN(c3ccccc3)C(=O)CC2)c1	-21%	-4%	15µM*	10µM*
Cc1cccc(C(=O)NNC(=O)C(=O)NC(C)(C)C)c1	8%	1%	u	50%
CCOc1ccc(N(CC(=O)NCC2CCCO2)C(=O)CCC(=O)Nc2ccccn2)cc1 (stereo not drawn)	4%	12%	u	u
O=C(CNC(=O)c1ccccc1F)N/N=C/c1cc(Br)ccc1OC(=O)/C=C/c1ccco1	-34%	-8%	u	10µM*
Cc1cc(C)c(OCC(=O)Nc2nc(-c3ccccn3)cs2)c(C)c1	-1%	-14%	u	8.3µM*
COc1cc(CN2CCN(c3ccccc3F)CC2)cc(OC)c1O	14µM*	-6%	18%	5%
COc1ccc(C2=C(Nc3ccc(Br)c(C)c3)c3ccccc3C2=O)cc1	-6%	x	x	x
CCCCn1c(N)c(N(Cc2ccccc2OC)C(=O)CC2OC(=O)c3ccccc32)c(=O)[nH]c1=O (stereo not drawn)	-2%	-4%	-21%	-11%
O=C1C2C3C=CC(CNS(=O)(=O)c4ccccc4)(O3)C2C(=O)N1c1ccc(Cl)cc1 (stereo not drawn)	4µM*	-99%	-30%	8%
COc1cc(CC(=O)Nc2cccc(S(=O)(=O)N(C)c3ccccc3)c2)cc(OC)c1OC	x	-9%	x	x
O=C(OCC(=O)N1CCOCC1)c1ccc(Br)cc1	1%	0%	54%	40%
Cc1oc(-c2ccccc2)nc1Cn1c(=O)cc(-c2ccccc2)c2c(C)nn(C)c21	-7%	x	x	x
COC(=O)/C(C(C)=O)=C(\C=C\N(C)C)N(C)C	-17%	6%	-18%	x
C=C1SC(Nc2c(C)cc(C)cc2C)=NC12CCCCC2	1%	-1%	u	1.7µM*
CC(C)Nc1nc(NC(C)C)nc(N(C#N)C(C)C(=O)N(C)C)n1 (stereo not drawn)	40µM*	0%	5.2µM*	-8%
O=C(COc1ccccc1Cl)N1CCCC(N2CCN(c3ccc(F)cc3)CC2)C1 (stereo not drawn)	0%	-3%	8.3µM*	12µM*
